Source: PubChem BioAssay (Tox21)
Records with an inconclusive call do not appear. Active and inactive are the calls of the source. The call rests on the fitted dose curve; in most records, active means well fitted cell-killing curve with a large enough effect in the repeat runs; inconclusive means weak or mixed curves, or effect the other way; inactive means flat fitted curve, though single readings scatter.

Test: qHTS assay to identify small molecule antagonists of the estrogen related receptor signaling pathway with the pleiotropic PPARgamma coactivator (PGC) cell viability counter screen (AID 1224822;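 further: viability read after 17.5 h compound exposure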)
Details: ERR/PGC reporter cell line viability counter screen; series mostly up to 46.1 µM; viability change, negative = cytotoxic: at the top concentration
From the text: National Center for Advancing Translational Sciences [NCATS]
NIH Chemical Genomics Center [NCGC]
U.S. Environmental Protection Agency [EPA]
National Institutes of Environmental Health Sciences [NIEHS]
National Toxicology Program [NTP]
U.S. Food and Drug Administration [FDA]
Estrogen related receptors (ERRs), the first orphan nuclear receptors discovered, play an important role in the control of cellular energy metabolism. ERRs are required for high-energy production in response to the environmental challenges. The pleiotropic PPARgamma coactivator (PGC) is a major partner of ERR and a key regulator in energy homeostasis. Together they have been implicated in the etiology of metabolic disorders such as Type 2 diabetes and metabolic syndrome. ERR-alpha was also identified as an adverse marker for breast cancer progression; ERR-alpha-positive tumors have a poor prognosis. To screen and to identify environmental compounds that perturb the ERR and PGC/ERR signaling pathways could provide valuable information for potential therapeutic or preventive measures in the treatment of metabolic disease. To differentiate true PGC/ERR antagonists or agonist from cytotoxic substances, the assay is multiplexed with cell viability assay.
Tox21 Assay Protocol Summary:
The PGC/ERR cells were dispensed at 2,000 cells/5 ul/well in 1536-well white plates using a Multidrop dispenser. After the assay plates were incubated at a 37 C/5% CO2 incubator for 6 hours, 23 nL of compounds dissolved in DMSO, positive and negative controls or DMSO only was transferred to the assay plate by a pin tool. The plates were incubated at 37 C for 17.5 hours. 1 ul/well of CellTiter-Fluor reagent was added into the assay plates using a Flying Reagent Dispenser. After 30 min incubation at 37 C/5% CO2, the fluorescence intensity in the plates was measured using a ViewLux plate reader.
On the % scale 0 is the no-effect control and ±100 the full control effect.

SMILES | viability change, negative = cytotoxic
CN(C)CCC(c1ccccc1)c1ccccn1 (stereo not given) | 10% (inactive)
COc1cc(Cc2cnc(N)nc2N)cc(OC)c1OC | 2.31% (inactive)
O=c1[nH]c(=O)n([C@H]2C[C@H](O)[C@@H](CO)O2)cc1Br | 3.58% (inactive)
COc1ccc2cc([C@H](C)C(=O)O)ccc2c1 | 11.7% (inactive)
COc1ccc(Cl)cc1C(=O)NCCc1ccc(S(=O)(=O)NC(=O)NC2CCCCC2)cc1 | 10.3% (inactive)
C#CCN(C)Cc1ccccc1 | 11.4% (inactive)
CN(C)CCC(c1ccc(Cl)cc1)c1ccccn1 (stereo not given) | 6.43% (inactive)
O=C1CCC(N2C(=O)c3ccccc3C2=O)C(=O)N1 (stereo not given) | 12.4% (inactive)
Cc1cnc(C(=O)NCCc2ccc(S(=O)(=O)NC(=O)NC3CCCCC3)cc2)cn1 | 8.6% (inactive)
NNc1nncc2ccccc12 | 3.8% (inactive)
